Hit rate of the full screen: of about 5,500 compounds, about 2,000 (36%) were called active. About 18% were inconclusive and are not listed. No stated cut-off is given here; in the data, active means normalized growth mostly below about 0.91 (no sharp cut-off); inconclusive means no clear call, values can overlap the other calls; inactive means mostly above about 0.92. The list shows a part of the results.
Experiment: chemical genetic growth profiling, strain panel (AID 1159580);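 further: tested at 20 µM; growth read once vehicle control cultures reached saturation at 30 °C; 1 = growth at the plate median or of vehicle wells; lower values mean less growth of the strain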
Settings: S. cerevisiae deletion strains, growth OD

Measured: normalized growth

CC[C@]12C=CCN3CC[C@@]4(c5ccc(OC)cc5N(C)C4[C@@](O)(C(=O)OC)[C@@H]1OC(C)=O)[C@@H]32 (stereo not given in full)
inactive: locus YAL021C, strain ccr4, hits give low values 1.01 | locus YAL026C, strain drs2, hits give low values 0.993 | locus YAL030W, strain snc1, hits give low values 1.02 | locus YBL061C, strain skt5, hits give low values 1.01 | locus YBR009C, strain hhf1, hits give low values 1.01 | locus YBR023C, strain chs3, hits give low values 1.01 | locus YBR171W, strain sec66, hits give low values 0.995 | locus YBR231C, strain swc5, hits give low values 0.996 | locus YBR279W, strain paf1, hits give low values 1 | locus YCL011C, strain gbp2, hits give low values 1.02 | locus YCL016C, strain dcc1, hits give low values 0.988 | locus YCL061C, strain MRC1, hits give low values 1.01 | locus YCL069W, strain vba3, hits give low values 1 | locus YCR088W, strain abp1, hits give low values 1 | locus YDL005C, strain med2, hits give low values 0.992 | locus YDL040C, strain nat1, hits give low values 1.02 | locus YDR001C, strain nth1, hits give low values 1.02 | locus YDR069C, strain doa4, hits give low values 0.989 | locus YDR137W, strain rgp1, hits give low values 0.949 | locus YDR159W, strain sac3, hits give low values 1 | locus YDR195W, strain ref2 1.01 | locus YDR297W, strain sur2, hits give low values 0.996 | locus YDR334W, strain swr1, hits give low values 1.04 | locus YDR335W, strain msn5, hits give low values 1.01 | locus YDR392W, strain spt3, hits give low values 0.943 | locus YEL003W, strain gim4, hits give low values 1 | locus YEL037C, strain rad23, hits give low values 1 | locus YEL061C, strain CIN8 (second series), hits give low values 1.02 | locus YER015W, strain faa2, hits give low values 1.01 | locus YER016W, strain bim1, hits give low values 0.993 | locus YER111C, strain swi4, hits give low values 0.981 | locus YER155C, strain BEM2 (second series), hits give low values 0.973 | locus YFR010W, strain ubp6, hits give low values 1 | locus YGL167C, strain pmr1, hits give low values 0.992 | locus YGL173C, strain kem1, hits give low values 0.998 | locus YGL227W, strain vid30, hits give low values 0.989 | locus YGL240W, strain doc1, hits give low values 1 | locus YGL253W, strain hxk2, hits give low values 1.03 | locus YHR013C, strain ard1, hits give low values 0.966 | locus YHR027C, strain rpn1, hits give low values 1.01 | locus YHR030C, strain SLT2, hits give low values 0.912 | locus YHR079C, strain IRE1, hits give low values 0.924 | locus YHR142W, strain chs7, hits give low values 1.04 | locus YJL092W, strain hpr5, hits give low values 1.01 | locus YJL095W, strain BCK1 (second series), hits give low values 1 | locus YJL095W, strain BCK1, hits give low values 0.983 | locus YJL115W, strain asf1, hits give low values 0.999 | locus YJL129C, strain trk1, hits give low values 1.02 | locus YJL154C, strain vps35, hits give low values 0.992 | locus YJL164C, strain tpk1, hits give low values 1.01 | locus YJL166W, strain qcr8, hits give low values 1.01 | locus YJL187C, strain SWE1, hits give low values 1 | locus YJR066W, strain TOR1, hits give low values 0.909 | locus YKL160W, strain elf1, hits give low values 0.995 | locus YKR026C, strain gcn3, hits give low values 1.01 | locus YKR091W, strain srl3, hits give low values 0.992 | locus YLL001W, strain dnm1, hits give low values 0.997 | locus YLL026W, hits give low values 0.992 | locus YLL041C, strain sdh2, hits give low values 1.01 | locus YLR027C, strain aat2, hits give low values 1.01 | locus YLR113W, strain HOG1, hits give low values 0.942 | locus YLR221C, strain rsa3, hits give low values 0.999 | locus YLR258W, strain gsy2, hits give low values 1.01 | locus YLR262C, strain YPT6 (second series), hits give low values 0.927 | locus YLR320W, strain mms22, hits give low values 0.97 | locus YLR342W, strain FKS1, hits give low values 0.965 | locus YLR357W, strain rsc2, hits give low values 1.02 | locus YLR370C, strain arc18, hits give low values 1.01 | locus YLR384C, strain iki3, hits give low values 1.01 | locus YML120C, strain ndi1, hits give low values 0.994 | locus YMR058W, strain fet3, hits give low values 1.04 | locus YMR125W, strain sto1, hits give low values 1.03 | locus YMR129W, hits give low values 1 | locus YMR205C, strain PFK2, hits give low values 1.01 | locus YMR231W, strain pep5, hits give low values 0.993 | locus YNL071W, strain lat1, hits give low values 0.985 | locus YNL183C, strain NPR1, hits give low values 0.961 | locus YNL209W, strain ssb2, hits give low values 1.01 | locus YNL248C, strain rpa49, hits give low values 0.982 | locus YNL322C, strain KRE1 (second series), hits give low values 0.987 | locus YNR049C, strain mso1, hits give low values 1.01 | locus YOR001W, strain rrp6, hits give low values 1.01 | locus YOR070C, strain gyp1, hits give low values 1 | locus YOR080W, strain dia2, hits give low values 1 | locus YOR083W, strain WHI5, hits give low values 0.934 | locus YOR106W, strain vam3, hits give low values 0.994 | locus YOR231W, strain MKK1, hits give low values 0.928 | locus YOR265W, strain rbl2, hits give low values 1.01 | locus YOR270C, strain vph1, hits give low values 0.934 | locus YOR290C, strain snf2, hits give low values 0.999 | locus YPL051W, strain arl3, hits give low values 0.984 | locus YPL078C, strain atp4, hits give low values 0.989 | locus YPL106C, strain sse1, hits give low values 0.988 | locus YPL240C, strain hsp82, hits give low values 1 | locus YPL256C, strain CLN2, hits give low values 0.923

Source: PubChem BioAssay AID1159580 (chemical genetic matrix, 2015)
